A short description of assay [1]: P. berghei load reduction in hepatocytes – cell-based, HepG2, luciferase luminescence, HepG2 viability, primary screen (AID 624349; in the data active = parasite load remaining mostly below about 12%, no sharp cut-off; inactive = mostly above about 10%;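 note: 100% = mean of DMSO negative control wells on the same plate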). As to conditions: P. berghei liver stage in HepG2, luciferase luminescence, concentration not given here; parasite load remaining: stronger effect = lower value; viability: measured here: HepG2 viability without parasites.
Assay [2] in a line: signal quenchers or enhancers, Cy5 substrate/SSB – biochemical, NIH Clinical Collection, E. coli SSB, artefact control for HCV NS3 helicase inhibitor project (AID 743268; call rule not given here). The conditions noted are these: Cy5-oligo bound E. coli SSB, fluorescence interference.
Assay [3] relates to Hepatitis C virus NS3 helicase. In words: blockers of NS3h binding to DNA – biochemical, fluorescence polarization, NIH Clinical Collection, primary screen (AID 743270; call rule not given here). The conditions noted are these: NS3 helicase binding to Cy5-dT15 DNA, stronger effect = higher value, concentration not given here. (In general: Fluorescence polarisation rises when a labelled molecule tumbles more slowly, as on binding a larger partner.)

The target of assay [4] is Single-stranded DNA-binding protein (Escherichia coli (strain K12)) (UniProt P0AGE0). In words: SSB-ssDNA binding inhibitors – biochemical, fluorescence polarization, NIH Clinical Collection, counter-screen for HCV NS3 helicase inhibitor project (AID 743271; in the data active = inhibition above about 28%). As to conditions: E. coli SSB-DNA binding, stronger effect = higher value, concentration not given here.
The nature of assay [5]: compounds distorting NS3 helicase fluorescence signal – biochemical, NIH Clinical Collection, artefact control for HCV NS3 helicase inhibitor project (AID 743272; call rule not given here;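 note: HCV NS3 helicase with a Cy5 labelled single stranded DNA probe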). As to conditions: fluorescence interference counterscreen, HCV NS3 helicase assay; stronger effect = lower value. (In general: Counterscreens check selectivity or assay interference.)
Assay [6] concerns Neuropilin-2 / VEGF-C interaction (human). Nature of the assay: small molecules blocking Neuropilin-2/VEGF-C interaction – biochemical, microplate binding format, z-score (AID 743281; call rule not given here). As to conditions: microplate NRP2/VEGF-C binding assay; stronger effect = lower value.
The nature of assay [7]: modulation of C. elegans fzo-1 (AID 1259413; call rule not given here;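 note: fzo-1 mutant C. elegans worms in liquid wells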). The conditions noted are these: C. elegans fzo-1 modulator screen, mean read-out; stronger effect = higher value.
The test system of a further assay is F380Y. Nature of the assay: BK channel mutant inhibitors and activators – cell-based, U2OS BacMam, thallium flux, beta subunits, selectivity assay, profiling panel (AID 1259406).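 Note: initial slope of Thallos dye fluorescence rise after thallium is added; log ratio against the mean of 0.3% DMSO vehicle wells on the same plate.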 The conditions noted are these: U2OS BacMam BK variants, at 30 µM.
A further assay relates to F380Y/beta1. The assay is described as above. The conditions noted are these: U2OS BacMam BK variants, at 30 µM.
For another assay, the system named is F380Y/beta2Delta. The assay is described as above. As to conditions: U2OS BacMam BK variants, at 30 µM.
Another assay concerns F380Y/beta4. The description is as above. As to conditions: U2OS BacMam BK variants, at 30 µM.
The target of assay [8] is Calcium-activated potassium channel subunit alpha-1 (Homo sapiens) + Leucine-rich repeat-containing protein 26 (Homo sapiens) (UniProt Q12791+Q2I0M4). The description is as above. The conditions noted are these: U2OS BacMam BK variants, F380Y/Slo1WT/gamma1, at 30 µM.
Calcium-activated potassium channel subunit alpha-1 (Homo sapiens) + Leucine-rich repeat-containing protein 26 (Homo sapiens), sequence (Q2I0M4 whole entry, looked up, one chain of several): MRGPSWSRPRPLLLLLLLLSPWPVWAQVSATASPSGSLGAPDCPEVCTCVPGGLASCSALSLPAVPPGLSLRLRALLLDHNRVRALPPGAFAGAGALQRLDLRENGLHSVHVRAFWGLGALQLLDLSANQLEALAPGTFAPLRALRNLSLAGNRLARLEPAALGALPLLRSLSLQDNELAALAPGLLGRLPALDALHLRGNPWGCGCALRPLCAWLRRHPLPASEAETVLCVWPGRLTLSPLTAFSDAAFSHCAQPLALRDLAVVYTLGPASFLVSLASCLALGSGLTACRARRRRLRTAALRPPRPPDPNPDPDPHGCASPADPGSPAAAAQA
Another assay relates to R275C. The description is as above. The conditions noted are these: U2OS BacMam BK variants, at 30 µM.
The subject of the next assay is R275C/beta1. The description is as above. As to conditions: U2OS BacMam BK variants, at 30 µM.
The test system of another assay is R275C/beta2Delta. Described as above. The conditions noted are these: U2OS BacMam BK variants, at 30 µM.
Another assay concerns R275C/beta4. Described as above. As to conditions: U2OS BacMam BK variants, at 30 µM.
In the next assay the test system is R275C/Slo1WT/beta2. Described as above. As to conditions: U2OS BacMam BK variants, at 30 µM.
Assay [9] is described as follows: viability loss with induced miR-34 in A549 – imaging, A549 dox-inducible miR-34, nuclei and caspase counts, primary screen (AID 1347080;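 active = compounds whose cell count with miR-34 switched on is under 0.7 times the count with it off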). As to conditions: A549 miR-34 inducible, Hoechst nuclei count, 48 h.
Assay [10] can be described thus: MELAS cybrid and Rieske KO viability enhancers – cell-based, MELAS cybrids, Rieske KO mouse fibroblasts, CellTiter-Glo, primary screen (AID 1508586;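 active = mean z-score across replicates of 1.96 or higher in either the MELAS or the Rieske mutant cell line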;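 note: z relative to plate mean and SD of compound and empty wells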). The conditions noted are these: low glucose. (In general: In ATP-based viability assays light output follows the ATP content of the culture.)
Assay [11] can be described thus: galactose survival enhancers in mitochondrial complex I cybrids – cell-based, galactose medium, ATP luminescence, primary screen (AID 1645843;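 active = z-score of at least 1.8 in each of two replicates, scored against plate mean and spread of sample wells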;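 note: positive z means more ATP and so rescue of galactose-driven cybrid death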). The conditions noted are these: complex I mutant cybrid cells, 72 h, stronger effect = higher value.
[12] abbreviates: stronger effect = lower value, cell number ratio, induced over uninduced.
[13] abbreviates: measured here: relative caspase fold change +Dox/-Dox.
[14] abbreviates: measured here: total cells with miR-34 induction, stronger effect = lower value.
The mark [15] stands for this setting: measured here: total cells without miR-34 induction.

These results are taken from PubChem BioAssay.

Structures are written as SMILES. Values joined by “and” are separate entries in the source; they are usually repeats but may differ in a detail not shown here. Equal values may be shown once. Active and inactive are the calls of the source.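 Rule for the calls, unless noted: active = thallium flux through the channel raised or lowered by more than 3 SD from vehicle-only wells, actives on both sides; inactive = the rest.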

A word on the viability: it is a per cent measure of how many cells are alive, often set against a control. For orientation: inhibition means the drop in the measured response relative to a control, in per cent. As for `O=C1c2c(O)cc(O)cc2O[C@H](c2ccc(O)c(O)c2)[C@@H]1O`, in [1], the parasite load remaining is 102% (inactive). In assay [1], this compound gave a viability of 72.9%. Further, the fluorescence ratio in assay [2] and in assay [5] was 1.01 (inactive) each time. Further, the inhibition was -0.4% (inactive) in [3] and -1.64% (inactive) in assay [4]. For the same compound, the z-score in assay [6] is -0.585 (inactive). Further, the mean signal in [7] was 251 (inactive). Moreover, the log fold change Tl+ flux was -0.0094 (inactive) with F380Y; 0.0164 (inactive) in the assay with F380Y/beta1; 0.0588 (inactive) in the assay on F380Y/beta2Delta; -0.00507 (inactive) in the assay with F380Y/beta4; -0.00714 (inactive) in assay [8]; -0.0635 (inactive) in the assay with R275C. Moreover, the log fold change Tl+ flux in the assay with R275C/beta1 is 6.5e-05 (inactive); in the assay on R275C/beta2Delta, 0.0295 (inactive); with R275C/beta4 it was -0.031 (inactive); in the assay with R275C/Slo1WT/beta2, -0.00661 (inactive).
As for `Fc1ccc(C2CCNCC2COc2ccc3c(c2)OCO3)cc1` (centres undefined), the parasite load remaining in assay [1] is -4.52% (inactive). The viability in [1] came to 0.26%. In addition, the results for the fluorescence ratio in assay [2] and in assay [5] were 1 (inactive) and 0.83 (inactive), respectively. In addition, the inhibition in [3] was -15% (inactive); in [4], 3.34% (inactive). Moreover, the fold change is 0.992 (inactive) and 1.04 (inactive) and 0.943 (inactive) in assay [9] (setting [12]); 1.42 and 1.09 and 2.45 in [9] (setting [13]). The cell count in assay [9] (setting [14]) was 5960 and 7070 and 8540; in assay [9] (setting [15]) it was 6000 and 6830 and 9050. The z-score in assay [10] (MELAS cybrid survival, CellTiter-Glo 48 h, stronger effect = higher value) is -1.22 (inactive); in assay [10] (Rieske KO mouse fibroblast survival, CellTiter-Glo 72 h) it was 0.964; in [11], -0.98 (inactive) and -1.43 (inactive). In addition, the log fold change Tl+ flux in the assay with F380Y was 0.146 (active); in the assay with F380Y/beta1, 0.116 (inactive); in the assay with F380Y/beta2Delta, 0.246 (active); with F380Y/beta4, 0.274 (active); in assay [8] it was 0.0579 (inactive); in the assay on R275C, 0.0588 (inactive). Further, the log fold change Tl+ flux with R275C/beta1 is 0.254 (active); with R275C/beta2Delta, 0.126 (active); in the assay with R275C/beta4 it was 0.218 (active); with R275C/Slo1WT/beta2 it was -0.0537 (inactive).
`Nc1ccc2cn[nH]c2c1`: the parasite load remaining in [1] was 61.3% (inactive). This compound also had a viability in [1] of 64.9%. For the same compound, the fluorescence ratio in [2] was 0.99 (inactive); in assay [5], 0.98 (inactive). The inhibition in [3] is -1.09% (inactive); in assay [4], -0.39% (inactive). For the same compound, the z-score was -0.807 (inactive) in [6] and 0.52 (inactive) in [11]. The mean signal in assay [7] was 290 (inactive). For the same compound, the figures for the fold change in [9] (setting [12]) and in assay [9] (setting [13]) were 0.924 (inactive) and 1.71, respectively. Moreover, the cell count in assay [9] (setting [14]) was 8130; in assay [9] (setting [15]), 8800. The log fold change Tl+ flux was -0.0182 (inactive) in the assay on F380Y; -0.022 (inactive) in the assay on F380Y/beta1; 0.0231 (inactive) with F380Y/beta2Delta; -0.00919 (inactive) with F380Y/beta4; 0.0509 (inactive) in [8]; -0.0141 (inactive) in the assay on R275C. For the same compound, the log fold change Tl+ flux was -0.000281 (inactive) in the assay with R275C/beta1, 0.0572 (inactive) in the assay with R275C/beta2Delta, -0.0327 (inactive) in the assay with R275C/beta4 and 0.0188 (inactive) with R275C/Slo1WT/beta2.
